PubChem BioAssay (Tox21)
Records with an inconclusive call do not appear. Calls of active or inactive are those of the source. The call rests on the fitted dose curve.
On the % scale 0 is the no-effect control and ±100 the full control effect; potency means the concentration at half of the fitted maximal effect.

The molecules below were run against 5-hydroxytryptamine receptor 2A (Homo sapiens) (UniProt P28223) (assay: 5-hydroxytryptamine receptor 2A (HTR2A) small molecule agonists, cell-based qHTS assay (AID 1963587; further: nearly all actives have a fitted effect of over 30% in size)). Conditions: HTR2A-CHO cells, calcium flux fluorescence, agonist mode; series mostly up to 76.8 µM; activation: at the top concentration.
Chain of 5-hydroxytryptamine receptor 2A (Homo sapiens) (P28223 whole entry, looked up): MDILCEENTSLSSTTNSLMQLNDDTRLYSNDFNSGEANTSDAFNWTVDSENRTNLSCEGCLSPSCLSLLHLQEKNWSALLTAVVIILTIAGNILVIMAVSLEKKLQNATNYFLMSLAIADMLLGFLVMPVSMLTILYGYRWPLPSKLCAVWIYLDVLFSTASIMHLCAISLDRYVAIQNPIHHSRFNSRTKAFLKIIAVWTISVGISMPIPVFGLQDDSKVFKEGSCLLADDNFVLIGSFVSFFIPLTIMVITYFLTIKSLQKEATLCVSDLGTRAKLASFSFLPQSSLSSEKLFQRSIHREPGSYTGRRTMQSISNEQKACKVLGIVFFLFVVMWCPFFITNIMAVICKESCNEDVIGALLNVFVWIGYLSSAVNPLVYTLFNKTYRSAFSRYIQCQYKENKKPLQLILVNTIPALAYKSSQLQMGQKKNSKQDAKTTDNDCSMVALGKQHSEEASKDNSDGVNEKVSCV
From the text: National Center for Advancing Translational Sciences [NCATS]
Division of Preclinical Innovation [DPI]
U.S. Environmental Protection Agency [EPA]
National Institutes of Environmental Health Sciences [NIEHS]
National Toxicology Program [NTP]
U.S. Food and Drug Administration [FDA]
The HTR2A receptor is a subtype of the 5-HT2 receptor that belongs to the serotonin receptor family and is a G protein-coupled receptor (GPCR). The HTR2A-CHO cell line stably expressing human 5-hydroxytryptamine receptor 2A (HTR2A) can be used for screening agonists of interactions between 5-HT2 and its ligands. The HTR2A-CHO calcium flux assay is a homogeneous fluorescence-based assay for detecting the intracellular calcium level using FDSS kinetic plate reader system.
HTR2A-CHO cells were dispensed at 2000 cells/3uL/well in 1536-well black-clear bottom plates using a Multidrop Dispenser. After the assay plates were incubated at a 37 C/5% CO2 incubator for 18 h, 3 uL of Dye Loading Buffer was transferred to the assay plate by a Flying Reagent Dispenser. The assay plates were incubated at 37 C for 1h. For agonist mode, 23 nL of compounds dissolved in DMSO, positive controls or DMSO only was transferred to the assay plate by a pin tool. The fluorescence intensity in the plates was measured using FDSS 7000EX kinetic plate reader for 2 min at 1 sec intervals.
With `O=C1c2ccccc2C(=O)c2c1ccc(O)c2O` the “activation” value was -9.42% [at 35.6 µM] (inactive).
`N/C(=N\N=C\c1ccc(Cl)cc1)N/N=C/c1ccc(Cl)cc1` was tested, and the “activation” value was -9.33% [at 35.6 µM] (inactive).
In the case of `CCOc1ccc(NC(C)=O)cc1N`, the “activation” value is reported as -0.255% (inactive).
`CC(=O)Nc1ccc(OCCOCCOc2ccc(NC(C)=O)cc2)cc1` was tested, and the “activation” value was -0.53% [at 35.6 µM] (inactive).
`CC(=O)SCc1ccco1` was tested, and the “activation” value was -0.0105% (inactive).
With `CNCc1ccc(NC(=O)c2c[nH]c3c2C(=O)CCC3)cc1` the “activation” value was -0.923% (inactive).
With `S=C(S)NCCNC(=S)S` the “activation” value was 4.55% (inactive).
In the case of `CC(=O)CCc1ccc(OC(C)=O)cc1`, the “activation” value is reported as -1.74% (inactive).
`COCCOC[C@H](CC1(C(=O)NC2CCC(C(=O)O)CC2)CCCC1)C(=O)Oc1ccc2c(c1)CCC2` (stereo not given in full) was tested, and the “activation” value was -0.553% (inactive).
`c1cc(C(c2ccc(OCC3CO3)cc2)c2ccc(OCC3CO3)cc2)ccc1OCC1CO1` (stereo not given) was tested, and the “activation” value was 1.16% (inactive).
For `Cc1ccc(N)cc1S(=O)(=O)O`, the “activation” value was 1.39% (inactive).
In the case of `CCCCCCCCCCCCN(CCCCCCCCCCCC)CCCCCCCCCCCC`, the “activation” value is reported as -0.257% (inactive).
With `CN(C)CCOC(c1ccccc1)c1ccc(Br)cc1` (stereo not given) the “activation” value was -0.326% [at 35.6 µM] (inactive).
`O=C(O)c1ccccc1Nc1cc(Cl)ccc1C(=O)O` was tested, and the activation was -3.1% [at 15.9 µM] (inactive).
`O=C(O)COc1nn(Cc2ccccc2)c2ccccc12` was tested, and the “activation” value was -1.79% [at 35.6 µM] (inactive).
`CC(=O)C(=O)CC(C)C` was tested, and the “activation” value was 2.85% (inactive).
For `CCCCCCCC/C=C/CCCOC(C)=O`, the “activation” value was -1.56% (inactive).
With `CCc1cc(C(C)(C)C)c(O)c(C(C)(C)C)c1` the Potency was “inactive”.
For `CN1CCN(c2cc3c(nn2)Oc2ccccc2N3C)CC1`, the activation was -12.8% [at 15.9 µM] (inactive).
`CCCCCCCCCC[N+](C)(CCCCCCCCCC)CCC[Si](OC)(OC)OC` was tested, and the “activation” value was 2% (inactive).
With `C=O` the “activation” value was -0.724% (inactive).
For `C/C(C=O)=C\c1ccccc1`, the “activation” value was 2.61% (inactive).
For `NC(=O)N(O)[C@@H]1COc2cc(OCc3ccccc3)ccc21`, the “activation” value was -1.56% (inactive).
`CCOc1ccc2nc(N)sc2c1` was tested, and the “activation” value was -2.19% (inactive).
With `NC1(c2ccc(-c3nc4ccn5c(=O)[nH]nc5c4cc3-c3ccccc3)cc2)CCC1` the Potency was 26.8 µM (active).
For `CC(C)(C)C(=O)c1ccccc1`, the “activation” value was 3.03% (inactive).
In the case of `CC(C)COC(=O)C(C)C`, the “activation” value is reported as -0.426% (inactive).
`CC/C=C\CC/C=C/CO` was tested, and the “activation” value was -3.61% (inactive).
In the case of `O=C(c1ccc(O)cc1)c1ccc(O)c(O)c1O`, the “activation” value is reported as -0.177% (inactive).
For `Nc1ccc2c3c(cccc13)-c1ccccc1-2`, the Potency was 24.8 µM (active).
In the case of `CCOC(C)OCC`, the “activation” value is reported as 0% (inactive).
In the case of `CC1=CCCC(C)(C)C12CCC(C)O2` (stereo not given), the “activation” value is reported as 1.48% (inactive).
For `O/N=C/C=N/O`, the “activation” value was 0.149% (inactive).
In the case of `C=C(C)C(=O)OCc1ccccc1`, the “activation” value is reported as -1.19% (inactive).
In the case of `CC1CCC(=O)C1=O` (stereo not given), the “activation” value is reported as 4.38% (inactive).
For `CCCCC[Si](OCC)(OCC)OCC`, the “activation” value was 0.329% (inactive).
For `CC(C)C(C)C`, the “activation” value was 0.283% (inactive).
In the case of `COc1ccc(COC=O)cc1`, the “activation” value is reported as 8.85% (inactive).
With `CC(O)CC(C)O` (stereo not given) the “activation” value was -0.795% (inactive).
`O=C(/C=C/c1ccc(O)c(O)c1)O[C@@H](C(=O)O)[C@@H](OC(=O)/C=C/c1ccc(O)c(O)c1)C(=O)O` was tested, and the “activation” value was 10.6% (inactive).
